In the supplement of paper PMC6555819:

Experiments:
Test in all cases: PBM binding z-score (relative to random genomic background probes); higher = stronger binding; sequences stand for … in GC…GCGATTGACAGCGTAGAATGAAGG
[1] = tested on: FXR:RXRa (NR concentration 270 nM, RXRa partner concentration 90 nM)
Procedure, shortened: (§1)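 Ligand-free nuclear receptor dimers were bound for 1 h to custom Agilent 4×180K protein-binding microarrays. Detection used antibodies against each partner (one per run). Binding z-scores rest on regression-normalized fluorescence, with random background probes as the reference.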

[2] = tested on: LXRa homodimer (NR concentration 270 nM)
Procedure, shortened: as §1

[3] = tested on: LXRb homodimer (NR concentration 270 nM)
Procedure, shortened: as §1

[4] = tested on: PPARa:RXRa (NR concentration 270 nM, RXRa partner concentration 90 nM)
Procedure, shortened: as §1

[5] = tested on: PPARg:RXRa (NR concentration 180 nM, RXRa partner concentration 90 nM)
Procedure, shortened: as §1

[6] = tested on: PPARg:RXRa 270nM:90nM, anti-RXR (NR concentration 270 nM, RXRa partner concentration 90 nM)
Procedure, shortened: as §1

[7] = tested on: PPARg:RXRa 30nM:10nM, anti-RXR (NR concentration 30 nM, RXRa partner concentration 10 nM)
Procedure, shortened: as §1

[8] = tested on: PPARg:RXRa 90nM:30nM, anti-RXR (NR concentration 90 nM, RXRa partner concentration 30 nM)
Procedure, shortened: as §1

[9] = tested on: PPARg:RXRa DBDmut IVT, anti-RXR (DBD mutation: RXRa K156A/R161A, NR concentration 270 nM, RXRa partner concentration 90 nM)
Procedure, shortened: as §1

[10] = tested on: PPARg:RXRa IVT, anti-PPARg (NR concentration 270 nM, RXRa partner concentration 90 nM)
Procedure, shortened: as §1

[11] = tested on: PPARg DBDmut:RXRa IVT, anti-PPARg (DBD mutation: PPARg1 K132A/R137A, NR concentration 270 nM, RXRa partner concentration 90 nM)
Procedure, shortened: as §1

[12] = tested on: PPARg DBDmut IVT, anti-PPARg (DBD mutation: PPARg1 K132A/R137A, NR concentration 270 nM)
Procedure, shortened: as §1

[13] = tested on: PPARg homodimer (NR concentration 180 nM)
Procedure, shortened: as §1

[14] = tested on: PXR:RXRa (NR concentration 270 nM, RXRa partner concentration 90 nM)
Procedure, shortened: as §1

[15] = tested on: PXR homodimer (NR concentration 270 nM)
Procedure, shortened: as §1

[16] = tested on: RARa:RXR (NR concentration 270 nM, RXRa partner concentration 90 nM)
Procedure, shortened: as §1

[17] = tested on: RARa homodimer (NR concentration 270 nM)
Procedure, shortened: as §1

[18] = tested on: RARb:RXRa (NR concentration 270 nM, RXRa partner concentration 90 nM)
Procedure, shortened: as §1

[19] = tested on: RARb homodimer (NR concentration 270 nM)
Procedure, shortened: as §1

Sequence | PBM binding z-score [1] | PBM binding z-score [2] | PBM binding z-score [3] | PBM binding z-score [4] | PBM binding z-score [5] | PBM binding z-score [6] | PBM binding z-score [7] | PBM binding z-score [8] | PBM binding z-score [9] | PBM binding z-score [10] | PBM binding z-score [11] | PBM binding z-score [12] | PBM binding z-score [13] | PBM binding z-score [14] | PBM binding z-score [15] | PBM binding z-score [16] | PBM binding z-score [17] | PBM binding z-score [18] | PBM binding z-score [19]
CCTTACGGGTCACGAGGTTGTAGCACGACGAGCG | 6.87 | 0.0323 | -0.413 | 5.73 | 6.48 | 6.12 | 3.32 | 5.08 | 4 | 4.99 | 1.56 | -0.374 | 3.19 | 3.92 | -0.0862 | 5.55 | 0.412 | 4.42 | 3.53
CCTACTGGGCCGTTCAGAGGTCATTGATCATATG | 2.45 | 5.59 | 0.189 | 3.56 | 1.33 | 2.48 | 0.658 | 1.67 | 1.34 | 2.34 | -0.522 | -0.314 | 1.94 | 4.75 | 2.25 | 4.52 | 0.491 | 2.7 | 3.78
GCTAGTTGGTCAGTAAAAGGTGACACACCGGTCG | 0.000592 | -0.18 | -0.568 | – | 0.834 | 1.59 | -0.104 | 1.02 | 0.643 | 1.63 | -1.22 | -1.06 | 0.86 | 0.431 | -0.523 | 1.07 | 0.0812 | 1.83 | 2.45
TCGCCTAGGTCATGGGCCAGTATACCACGCGAAC | 4.68 | 0.142 | -0.146 | 4.13 | 3.52 | 3.4 | 1.9 | 2.9 | 1.88 | 2.65 | 0.306 | -0.587 | 1.21 | 1.7 | -0.2 | 2.97 | -0.243 | 3.97 | 3.12
CGAACTAGGTCATTGACAGGACAATGAATAGTAA | 4.51 | 0.605 | -0.0587 | 5.06 | 7.97 | 6.6 | 3.9 | 5.84 | 8.11 | 8.41 | 3.96 | 1.94 | 1.77 | 2.07 | 0.487 | 2.45 | 0.188 | 3.77 | 2.88
CCTACTGGGCCACTAAAGGTCATTGATTCAGTGA | 3.27 | 8.29 | 1.27 | 4.62 | 4.06 | 4.89 | 2.26 | 4.15 | 5.49 | 5.37 | 0.801 | 0.225 | 3.43 | 5.12 | 1.79 | 5.18 | 1.26 | 3.89 | 4.55
ATCGAAAGGTCTAAGGTGAGTATACCCACCCGAA | 0.614 | -0.103 | -0.0723 | 1.52 | 1.52 | 2.08 | 0.802 | 1.56 | -0.401 | 1.2 | 0.696 | 0.446 | 0.384 | 0.515 | 0.247 | 1.35 | 0.59 | 1.53 | 1.08
CGTCCAAGGTCATATGAGGTCAGTGAAGACAGAT | 7.7 | 6.17 | 2.22 | 5.65 | 4.87 | 5.72 | 2.34 | 4.36 | 3.46 | 3.84 | 0.668 | 0.114 | 4.65 | 7.23 | 9.26 | 6.07 | 2.7 | 5.34 | 5.47
AGTCAAAGTTCATCTAGGTCACGTAAGATATGCT | 7.54 | 7.38 | 2.1 | 5.68 | 7.93 | 7.25 | 4.56 | 6.61 | 3.49 | 6.09 | 1.86 | 2.18 | 4.77 | – | 13.9 | 6.05 | 2.4 | – | 5.12
TAGCCTAGGTCATTCAGGGGCAAGTATAGAAAGC | 5.65 | 2.15 | 1.41 | – | 2.47 | 2.67 | 0.449 | 1.87 | 1.93 | 3.07 | 0.118 | 0.778 | 1.7 | 5.54 | 0.783 | 3.46 | 0.682 | 3.81 | 3.46
CCTTACGGGTCACGTGGTTATAGCACGACGAGCG | 6.41 | -0.108 | -0.474 | 5.88 | 6.07 | 5.77 | 2.2 | 4.59 | 3.06 | 4.93 | 0.819 | -0.242 | 1.26 | – | -0.028 | 4.4 | 0.132 | 4.49 | 3.47
CGTCAAAGTTCAACTGAGGTAACGTAAAGCACGC | 7.32 | 5.02 | 2 | 5.29 | 5.04 | 5.58 | 2.33 | 4.11 | 0.26 | 2.31 | 0.285 | 0.242 | 3.03 | 5.86 | 4.5 | 4.36 | 1.6 | 5.41 | 4.06
ACTAGTTGGTCAGCTGAGGTCACACCCAATTCGG | 2.83 | 2.07 | 0.443 | 3.46 | 1.54 | 2.06 | 0.239 | 1.19 | 1.35 | 2.55 | 1.1 | 0.595 | 2.35 | 5.14 | 1.25 | 4.27 | 0.354 | 3.57 | 4.33
ATATGTAGGTTATCTGGGGTCATTCAGACTAGGC | 6.16 | 8.86 | 2.41 | 5.4 | 6.31 | 5.84 | 3.28 | 5.32 | 7.21 | 6.58 | 2.87 | 2.04 | 3.42 | – | 6.37 | 5.95 | 1.76 | 3.16 | 3.97
